Holding throughout (assay): NCI-60 one-dose screen, 48 h (100 = growth as untreated, 0 = no growth, -100 = all killed)
For one experiment, the system named is SK-MEL-2 melanoma. The conditions noted are these: 10 µM unless noted.
In a further experiment the test system is EKVX NSCLC. To be noted: 10 µM unless noted.
In a further experiment the test system is SN12C renal. The conditions noted are these: 10 µM unless noted.
In a further experiment the test system is UO-31 renal. The conditions noted are these: 10 µM unless noted.
In a further experiment the test system is ACHN renal. To be noted: 10 µM unless noted.
A further experiment deals with CAKI-1 renal. To be noted: 10 µM unless noted.
A further experiment relates to A498 renal. The conditions noted are these: 10 µM unless noted.
Another experiment relates to CCRF-CEM leukemia. To be noted: 10 µM unless noted.
The next experiment concerns MOLT-4 leukemia. The conditions noted are these: 10 µM unless noted.
The subject of the next experiment is SR leukemia. The conditions noted are these: 10 µM unless noted.
In the next experiment the test system is RPMI-8226 leukemia. To be noted: 10 µM unless noted.
The test system of the next experiment is OVCAR-8 ovarian. To be noted: 10 µM unless noted.
In a further experiment the test system is OVCAR-5 ovarian. To be noted: 10 µM unless noted.
For a further experiment, the system named is OVCAR-4 ovarian. To be noted: 10 µM unless noted.
The test system of another experiment is SK-OV-3 ovarian. The conditions noted are these: 10 µM unless noted.
Another experiment has as its system IGROV1 ovarian. To be noted: 10 µM unless noted.
In the next experiment the test system is OVCAR-3 ovarian. The conditions noted are these: 10 µM unless noted.
A further experiment relates to HS 578T breast. To be noted: 10 µM.
The test system of a further experiment is NCI/ADR-RES ovarian. The conditions noted are these: 10 µM unless noted.
In a further experiment the test system is TK-10 renal. The conditions noted are these: 10 µM unless noted.

The panel holds about 83,000 compounds, 20% with a hit somewhere; the sample as a whole holds those more often.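 Activity criterion: percent growth below 10, measured after cells in 96-well plates were exposed to a single compound concentration for 48 hours.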 Values without a mark were called inactive. The source made the active and inactive calls.

For the molecule `Cc1ccc(NC(=O)Cn2nncc2CN2C(=O)CSC2=O)cc1C`, the growth in the experiment on SK-MEL-2 melanoma is 102%; with EKVX NSCLC, 91.3%; in the experiment on SN12C renal, 105%; in the experiment on UO-31 renal, 91.6%; with ACHN renal, 100%; in the experiment with CAKI-1 renal, 96.8%. Further, the growth in the experiment on A498 renal is 93.3%; in the experiment with CCRF-CEM leukemia, 106%; in the experiment with MOLT-4 leukemia it was 103%; in the experiment with SR leukemia, 124%; in the experiment with RPMI-8226 leukemia, 106%; in the experiment on OVCAR-8 ovarian, 102%. The growth in the experiment on OVCAR-5 ovarian is 112%; in the experiment with OVCAR-4 ovarian it was 104%; in the experiment on SK-OV-3 ovarian, 89.7%; in the experiment on IGROV1 ovarian it was 111%; in the experiment on OVCAR-3 ovarian it was 102%; in the experiment with HS 578T breast, 99.2%. The growth in the experiment on NCI/ADR-RES ovarian was 96.1%.
As for `COc1ccc(-n2nc(C(=O)NCC(=O)Nc3nc4cc(OC)ccc4s3)c3ccccc3c2=O)cc1`, the growth in the experiment on SK-MEL-2 melanoma is -19.9% (active); with EKVX NSCLC it was 30.4%; with SN12C renal, 41.7%; in the experiment with UO-31 renal, -0.0591% (active); in the experiment on TK-10 renal it was -41.9% (active); in the experiment on CAKI-1 renal, -27.5% (active). Also, the growth was -2.05% (active) in the experiment with A498 renal; 92.7% with CCRF-CEM leukemia; 58.5% with MOLT-4 leukemia; 86.8% in the experiment on SR leukemia; 39.1% with RPMI-8226 leukemia; -12.4% (active) in the experiment on OVCAR-8 ovarian. The growth in the experiment on OVCAR-5 ovarian is 44.6%; with OVCAR-4 ovarian, -20.4% (active); in the experiment with SK-OV-3 ovarian, -18.5% (active); in the experiment on IGROV1 ovarian, -3.66% (active); with OVCAR-3 ovarian, 3.53% (active); in the experiment with HS 578T breast, -4.47% (active). In addition, the growth in the experiment with NCI/ADR-RES ovarian was 1.75% (active).
As to `CN=C1C=C/C(=N/N=c2/ccn(O)cc2C)C=C1C`, the growth in the experiment on SK-MEL-2 melanoma was 97.6%; in the experiment with EKVX NSCLC, 87.4%; with SN12C renal, 90%; with UO-31 renal it was 77.6%; with TK-10 renal it was 118%; in the experiment on CAKI-1 renal, 93.9%. Besides, the growth in the experiment with CCRF-CEM leukemia is 105%; with MOLT-4 leukemia, 89.1%; in the experiment with SR leukemia, 90.5%; in the experiment with RPMI-8226 leukemia, 77.1%; in the experiment with OVCAR-8 ovarian, 94.2%; with OVCAR-5 ovarian, 83.2%. The growth was 97.5% in the experiment with OVCAR-4 ovarian; 102% in the experiment with SK-OV-3 ovarian; 129% in the experiment on IGROV1 ovarian; 117% in the experiment with OVCAR-3 ovarian; 110% in the experiment on HS 578T breast; 97.4% with NCI/ADR-RES ovarian.
Take `Oc1ccc(-c2cnc(-c3ccccc3)[nH]2)c(O)c1`: the growth with SK-MEL-2 melanoma is 137%; in the experiment with EKVX NSCLC it was 107%; in the experiment with SN12C renal it was 91.6%; with UO-31 renal, 88.7%; with ACHN renal, 109%; with A498 renal, 110%. In addition, the growth was -41.7% (active) in the experiment with CCRF-CEM leukemia; 94% in the experiment with MOLT-4 leukemia; 40.2% with SR leukemia; 38.7% in the experiment with RPMI-8226 leukemia; 119% in the experiment on OVCAR-8 ovarian; 116% with OVCAR-5 ovarian. The growth in the experiment with OVCAR-4 ovarian was 106%; in the experiment on SK-OV-3 ovarian, 113%; in the experiment on IGROV1 ovarian, 94.3%; in the experiment with OVCAR-3 ovarian it was 107%; with HS 578T breast, 97.7%; in the experiment with NCI/ADR-RES ovarian, 113%.
As to `COC(=O)c1cc(Cl)cc([N+](=O)[O-])c1O`, the growth with SK-MEL-2 melanoma was 135%; in the experiment with EKVX NSCLC it was 88.8%; with SN12C renal it was 108%; in the experiment with UO-31 renal, 87.1%; in the experiment with TK-10 renal, 118%; in the experiment with CAKI-1 renal, 92.6%. Also, the growth is 89.5% with A498 renal; 25.6% in the experiment with CCRF-CEM leukemia; 63.5% with SR leukemia; 93.3% with RPMI-8226 leukemia; 105% with OVCAR-8 ovarian; 93.7% in the experiment on OVCAR-5 ovarian. In addition, the growth was 122% in the experiment with OVCAR-4 ovarian; 116% in the experiment with SK-OV-3 ovarian; 114% with OVCAR-3 ovarian; 107% with HS 578T breast; 114% in the experiment with NCI/ADR-RES ovarian.
Consider `Clc1ccccc1Nc1nnc(-c2ccncc2)s1`, for which the growth in the experiment on SK-MEL-2 melanoma is 107%; in the experiment on EKVX NSCLC, 91.7%; in the experiment on SN12C renal, 86%; in the experiment with UO-31 renal, 90.7%; with ACHN renal it was 104%; with CAKI-1 renal, 90.5%. Also, the growth was 92.1% in the experiment with A498 renal; 96% in the experiment with CCRF-CEM leukemia; 93.4% with MOLT-4 leukemia; 89.2% in the experiment with RPMI-8226 leukemia; 100% in the experiment on OVCAR-8 ovarian; 107% in the experiment with OVCAR-5 ovarian. Besides, the growth with OVCAR-4 ovarian is 94.5%; in the experiment with SK-OV-3 ovarian, 105%; with IGROV1 ovarian, 101%; in the experiment with OVCAR-3 ovarian it was 110%; in the experiment with NCI/ADR-RES ovarian, 102%.
Take `CCCCCCCCNC(C)C(O)c1ccc(SC(C)C)cc1` (stereo unspecified): the growth is 71.4% in the experiment with SK-MEL-2 melanoma; 25.2% with EKVX NSCLC; 60.9% with SN12C renal; 29.5% in the experiment with UO-31 renal; 6.81% (active) with TK-10 renal; -56.8% (active) in the experiment on CAKI-1 renal. The growth in the experiment with A498 renal was 96.8%; in the experiment with CCRF-CEM leukemia it was -0.667% (active); in the experiment on MOLT-4 leukemia, -46.6% (active); in the experiment with SR leukemia, -55% (active); in the experiment with RPMI-8226 leukemia it was 14.8%; with OVCAR-8 ovarian, -5.31% (active). Further, the growth is 63.9% with OVCAR-4 ovarian; 83.9% with SK-OV-3 ovarian; -83% (active) with OVCAR-3 ovarian; 49.2% in the experiment on HS 578T breast; 47.8% with NCI/ADR-RES ovarian.
Take `N#Cc1nc(-c2ccc(Cl)cc2)cc(-c2ccc(Nc3nc(N4CCCCC4)nc(N4CCCCC4)n3)cc2)c1N`: the growth in the experiment with SK-MEL-2 melanoma was 106%; in the experiment with EKVX NSCLC it was 91.8%; in the experiment on SN12C renal, 104%; with UO-31 renal, 80%; in the experiment with TK-10 renal it was 120%; with CAKI-1 renal it was 83.8%. Further, the growth in the experiment on A498 renal was 110%; in the experiment on CCRF-CEM leukemia it was 107%; in the experiment on MOLT-4 leukemia, 99.2%; with SR leukemia, 105%; in the experiment with RPMI-8226 leukemia it was 111%; with OVCAR-8 ovarian, 96.5%. For the same molecule, the growth with OVCAR-5 ovarian was 113%; in the experiment on OVCAR-4 ovarian it was 110%; in the experiment with SK-OV-3 ovarian it was 90.9%; with IGROV1 ovarian, 91.4%; with HS 578T breast, 94.1%; in the experiment with NCI/ADR-RES ovarian, 102%.
Consider `CCOC(=O)c1ccc(N(CCC(=O)O)C(C)=O)cc1`, for which the growth is 105% in the experiment on SK-MEL-2 melanoma; 130% in the experiment with EKVX NSCLC; 107% in the experiment with SN12C renal; 79% in the experiment with UO-31 renal; 112% in the experiment with ACHN renal; 101% in the experiment on CAKI-1 renal. Also, the growth with A498 renal was 104%; in the experiment with CCRF-CEM leukemia it was 98.3%; in the experiment on MOLT-4 leukemia, 104%; in the experiment on SR leukemia, 129%; with RPMI-8226 leukemia, 110%; in the experiment on OVCAR-8 ovarian it was 104%. Besides, the growth was 102% in the experiment on OVCAR-5 ovarian; 114% with SK-OV-3 ovarian; 103% with IGROV1 ovarian; 120% with OVCAR-3 ovarian; 114% with HS 578T breast; 109% with NCI/ADR-RES ovarian.
